# From PubChem BioAssay (NCI)
# About 83,000 compounds went through this panel and 20% of them were active in at least one assay; those are over-represented in the sample as a whole.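 Values shown are percent growth following 48 h exposure of cells in 96-well plates to a single concentration of compound; below 10 was considered active.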 Unmarked numbers belong to inactive results. Calls of active or inactive are those of the source.
# Key:
# Experiment in all cases: NCI-60 one-dose screen, 48 h (100 = growth as untreated, 0 = no growth, -100 = all killed)
# Details in all cases: 10 µM unless noted
# NCI-H23 lung = tested on: NCI-H23 lung
# NCI-H226 lung = tested on: NCI-H226 lung
# NCI-H322M lung = tested on: NCI-H322M lung
# HOP-62 NSCLC = tested on: HOP-62 NSCLC
# NCI-H460 lung = tested on: NCI-H460 lung
# HOP-92 NSCLC = tested on: HOP-92 NSCLC
# NCI-H522 lung = tested on: NCI-H522 lung
# A549/ATCC NSCLC = tested on: A549/ATCC NSCLC
# 786-0 renal = tested on: 786-0 renal
# COLO 205 colon = tested on: COLO 205 colon
# DU-145 prostate = tested on: DU-145 prostate
# K-562 leukemia = tested on: K-562 leukemia
# MALME-3M melanoma = tested on: MALME-3M melanoma
# MDA-MB-231 breast = tested on: MDA-MB-231 breast
# RXF 393 renal = tested on: RXF 393 renal
# SF-268 CNS = tested on: SF-268 CNS
# SF-295 CNS = tested on: SF-295 CNS
# SF-539 CNS = tested on: SF-539 CNS
# UACC-257 melanoma = tested on: UACC-257 melanoma
# M14 melanoma = tested on: M14 melanoma
Compound,growth (NCI-H23 lung),growth (NCI-H226 lung),growth (NCI-H322M lung),growth (HOP-62 NSCLC),growth (NCI-H460 lung),growth (HOP-92 NSCLC),growth (NCI-H522 lung),growth (A549/ATCC NSCLC),growth (786-0 renal),growth (COLO 205 colon),growth (DU-145 prostate),growth (K-562 leukemia),growth (MALME-3M melanoma),growth (MDA-MB-231 breast),growth (RXF 393 renal),growth (SF-268 CNS),growth (SF-295 CNS),growth (SF-539 CNS),growth (UACC-257 melanoma),growth (M14 melanoma)
CC(=O)c1sc(-c2ccc(F)cc2)cc1O,96.4%,103%,98.3%,111%,108%,102%,99.2%,97.2%,96.7%,116%,97.7%,88.5%,99%,127%,111%,97.2%,105%,114%,100%,95.1%
c1ccc2cc(Cn3cc(CSc4nc5ccccc5s4)nn3)ccc2c1,93.2%,83.8%,97.6%,85.7%,106%,98.7%,86.9%,93.4%,101%,102%,109%,97.4%,97.7%,89.3%,98.3%,95.8%,96.5%,95.3%,99.9%,99.4%
O=C(NC1CCC(Br)CC1)C1CCCC(S(=O)(=O)NC2CCCCC2)C1 (stereo not given),-3.95% [25 µM] (active),19.7% [25 µM],41.9% [25 µM],13.8% [25 µM],14.1% [25 µM],-15.2% [25 µM] (active),-3.79% [25 µM] (active),10.4% [25 µM],36% [25 µM],13% [25 µM],29.9% [25 µM],8.64% [25 µM] (active),19.5% [25 µM],36.1% [25 µM],37.2% [25 µM],20.8% [25 µM],-4.06% [25 µM] (active),28.8% [25 µM],-6.91% [25 µM] (active),22.1% [25 µM]
N#Cc1nn(-c2cc(=O)[nH]c3ccc(Br)cc23)c(N)c1C#N,102%,98.4%,93.3%,83.2%,105%,-90.8% (active),78.4%,101%,97.4%,80%,117%,-12.4% (active),89.4%,85.3%,115%,108%,101%,105%,93.4%,90.1%
Fc1cccc(CNc2c3ccccc3nc3ccccc23)c1,33.9%,50.6%,40.2%,47.9%,12.7%,-4.06% (active),37.8%,29.3%,36.4%,17.3%,41.7%,15.7%,50.5%,30.6%,32.8%,62.1%,25.2%,26.9%,58.1%,38.8%
COC1C(O)CC(OC2CC(OC3CC(O[C@@H]4C(=O)c5c(cc6cc(OC7CC(OC8CC(O)C(O)C(C)O8)C(O)C(C)O7)c(C)c(O)c6c5O)CC4[C@H](OC)C(=O)C(C)=O)OC(C)C3O)OC(C)C2O)OC1C (stereo not given in full),-23.8% (active),-10.8% (active),-8.5% (active),-20.1% (active),8.4% (active),-6.32% (active),-35.4% (active),1.9% (active),4.33% (active),-47.6% (active),10.4%,2.1% (active),-30.6% (active),6.75% (active),-56.3% (active),2.33% (active),0.867% (active),-20.8% (active),-23.4% (active),-34.4% (active)
CC(C)(C)c1ccc(C(=O)N/N=C/c2ccc(O)cc2O)cc1,19.1%,12.1%,26.8%,17.9%,0.52% (active),33.6%,33.4%,11.8%,19.7%,14.7%,24.5%,14.2%,11.9%,35.1%,-4% (active),19.9%,16.6%,11.2%,3.68% (active),-10.3% (active)
COc1ccc(C2CC(n3ccnc3)c3cc(OC)c(OC)c(OC)c32)cc1O (stereo not given),91.5%,97.4%,102%,80.8%,78.7%,59.6%,50.1%,55.8%,91.7%,107%,102%,44.7%,73.2%,81%,70.8%,90%,57.5%,89.8%,58.5%,73.1%
Nc1c(Cl)cc(/C=C2\C=Cc3ccccc32)cc1Cl,97.4%,98.7%,106%,102%,112%,99.6%,93.1%,92.7%,102%,102%,97.8%,100%,119%,113%,103%,105%,115%,97.5%,98.3%,105%
COc1cc(-c2ccc[nH]2)[nH]c1/C=C1\N=C(C)C(CC(=O)OCC(C)(C)C)=C1C,-46.8% (active),-55.5% (active),-49.7% (active),-70.9% (active),-67.3% (active),-51.3% (active),-62.8% (active),-69.1% (active),-88.1% (active),-61.9% (active),-73.9% (active),-42.9% (active),-76.3% (active),-57.2% (active),-82.3% (active),-70.8% (active),-81.8% (active),-69.3% (active),-81.4% (active),-86.3% (active)
COc1ccc(-c2cc(-c3cc(OC)ccc3OC)nc(SCC(C)=O)c2C#N)cc1,76.1%,83.4%,97.6%,75.5%,78.8%,38.2%,54.9%,49.4%,75%,78.2%,73.7%,72.2%,92%,50.9%,-0.171% (active),65.8%,58.5%,64.9%,93.5%,69.8%
c1cc(OCCCCCOc2cccc(-c3nc4ccccc4[nH]3)c2)cc(-c2nc3ccccc3[nH]2)c1,3% (active),10.2%,23.1%,39.1%,6.73% (active),-29.3% (active),-14.8% (active),13.9%,19.8%,-59.1% (active),33.2%,9.81% (active),-13.6% (active),19.6%,6.51% (active),61.3%,8.95% (active),28.3%,22.9%,20.1%
C#CCOc1cccc(Nc2ncnc3cc(NC(=O)CCl)ccc23)c1,-65% (active),-26.7% (active),-13.9% (active),-61.6% (active),-55.3% (active),-76.9% (active),-76.1% (active),-59.4% (active),-69.1% (active),-79.9% (active),-77.1% (active),-43% (active),-73.4% (active),-78.9% (active),-75.6% (active),-55.8% (active),-92.8% (active),-80.4% (active),-43.3% (active),-56.1% (active)
O=[N+]([O-])c1ccccc1Sc1ccccc1[N+](=O)[O-],93.7%,98.5%,91.4%,92.8%,103%,78.6%,87.8%,87.2%,93.4%,110%,104%,97.5%,92.4%,105%,98.1%,88%,101%,94.8%,107%,100%
C/C=C1/CN(CCCCC)CC[C@H]1C(=O)c1cc2ccccc2[nH]1,85.1%,92.9%,86.6%,85.5%,97.3%,52.3%,88.1%,100%,99.9%,98.9%,99%,69.6%,91.4%,88.5%,94.1%,89.8%,94.5%,98.9%,108%,90.2%
CC(C)Cc1nc(Nc2ccccc2)[nH]c(=O)c1C#N,33.8%,58.1%,61%,82.7%,59.8%,-14% (active),17.3%,57.3%,72.6%,49.7%,70.8%,48.8%,72.6%,47.9%,67.4%,63.3%,58.7%,50.7%,81.2%,53.2%
